Reference: PubChem BioAssay AID720650 (Broad Institute, 2013)
Calls of active or inactive are those of the source. No rule for the calls is given here.

Test: Biochemical counterscreen for C difficile toxins, absence of UDPG, inhibitor dose response (AID 720650)
Conditions: series mostly up to 19.5 µM

**Q.** Which AC50 does the source give for `COc1cc(Cn2nnc3ccccc32)ccc1O` here?
**A.** 15.8 µM (active)

**Q.** With `CCC(=O)N1CC[C@@H]2[C@@H](CO)N(C)c3ccc(-c4ccccc4)cc3[C@@H]21` as the molecule, how does the AC50 read?
**A.** 6.31 µM (active)

**Q.** For `O=C(NC(=S)Nc1ccc(O)cc1)c1ccccc1Cl`, which AC50 is on record?
**A.** 13.3 µM (active)

**Q.** With `Nc1cc(=O)[nH]c(SCC(=O)Nc2ccccc2Sc2ccc(Cl)cc2)n1` as the molecule, how does the AC50 read?
**A.** inactive

**Q.** For `COc1cccc(C(CNc2ccc(S(=O)(=O)N3CCN(C)CC3)cc2[N+](=O)[O-])N(C)C)c1` (stereo not drawn), which AC50 is on record?
**A.** inactive

**Q.** With `COc1ccc(NC(=O)Cn2cnc3sc(C)c(S(=O)(=O)N4CCOCC4)c3c2=O)c(OC)c1` as the molecule, how does the AC50 read?
**A.** inactive

**Q.** For `Oc1ccc(Cc2ccccc2Cl)c(O)c1`, which AC50 is on record?
**A.** > 39 µM (inactive)

**Q.** Which AC50 does the source give for `COC(=O)C[C@H]1CC[C@@H]2[C@@H](COc3ccc(NC(=O)c4cccc(OC)c4)cc3C(=O)N2C)O1` here?
**A.** inactive

**Q.** For `O=C(CNS(=O)(=O)c1ccc([N+](=O)[O-])cc1)N/N=C\c1ccc(O)cc1`, which AC50 is on record?
**A.** 13.2 µM (active)

**Q.** With `Cc1noc(/C=C/c2ccccc2F)c1S(=O)(=O)N1CCC(C(=O)N2CCN(C)CC2)CC1` as the molecule, how does the AC50 read?
**A.** inactive

**Q.** With `O=c1[nH]c(/C=C\c2ccc(O)c(Cl)c2)nc(O)c1[N+](=O)[O-]` as the molecule, how does the AC50 read?
**A.** 20 µM (active)

**Q.** Which AC50 does the source give for `CC(Oc1ccc(Cl)cc1Cl)C(=O)Nc1ccc(O)cc1` (stereo not drawn) here?
**A.** 12.9 µM (active)

**Q.** Which AC50 does the source give for `Cn1c(=O)c2c(nc(N3CCOCC3)n2CCSc2ncccn2)n(C)c1=O` here?
**A.** inactive

**Q.** For `O=C(C[C@H]1C[C@H]2c3cc(NC(=O)c4ccc5c(c4)OCO5)ccc3O[C@H]2[C@@H](CO)O1)NCc1cccc(F)c1`, which AC50 is on record?
**A.** inactive

**Q.** For `Cc1cccc(/C=C/c2onc(C)c2S(=O)(=O)N2CCC(C(=O)NC(C)(C)C)CC2)c1`, which AC50 is on record?
**A.** inactive

**Q.** Which AC50 does the source give for `O=P1(Oc2ccccc2)OCCCS1` (stereo not drawn) here?
**A.** inactive

**Q.** With `COc1ccc(/C=C(/C#N)C(=O)Nc2ccc(O)cc2)cc1C(=O)O` as the molecule, how does the AC50 read?
**A.** 12.2 µM (active)

**Q.** For `CCCNC(=O)C1(C)CCCN(C(=O)c2ccccc2OC(F)(F)F)C1` (stereo not drawn), which AC50 is on record?
**A.** inactive

**Q.** For `Cc1c(C(=O)c2ccccc2)c2ccccn2c1CCc1ccccn1`, which AC50 is on record?
**A.** inactive

**Q.** With `Cc1cc(O)ccc1NC(=O)c1ccccc1` as the molecule, how does the AC50 read?
**A.** 17.9 µM (active)

**Q.** With `O=C(NCc1ccccc1)[C@@H]1CCCN1C(=O)[C@@H]1CCCN1C(=O)c1cccs1` as the molecule, how does the AC50 read?
**A.** inactive

**Q.** Which AC50 does the source give for `O=C(NCCc1ccc(Cl)cc1)C1CCN(S(=O)(=O)c2ccc(Br)s2)CC1` here?
**A.** inactive

**Q.** For `Cc1cccc(/C=C/c2onc(C)c2S(=O)(=O)N2CCC(C(=O)N3CCCCCC3)CC2)c1`, which AC50 is on record?
**A.** inactive

**Q.** For `O=C(CNC(=O)c1ccccc1Br)N/N=C/c1ccc(O)cc1`, which AC50 is on record?
**A.** 15.7 µM (active)

**Q.** For `Cc1ccc(/C=N/NC(=O)c2cccc(S(=O)(=O)Nc3ccccc3Cl)c2)o1`, which AC50 is on record?
**A.** inactive

**Q.** Which AC50 does the source give for `CCCNC(=O)N1CC[C@@H]2[C@@H](CO)N(C)c3ccc(-c4ccc(F)cc4)cc3[C@@H]21` here?
**A.** 4.27 µM (active)

**Q.** Which AC50 does the source give for `Cc1ccc(C2=NS(=O)(=O)N(C)C(C(=O)NCc3cccs3)=C2)cc1` here?
**A.** inactive

**Q.** For `COc1ccccc1-c1cn[nH]c1-c1ccc(O)cc1O`, which AC50 is on record?
**A.** > 39 µM (inactive)

**Q.** Which AC50 does the source give for `COc1ccc(CC(=O)C2C(=O)N(C)c3ccccc32)cc1OC` (stereo not drawn) here?
**A.** inactive

**Q.** With `Cc1noc(C)c1NC(=O)N(C)C[C@@H]1Oc2ccc(NC(=O)C3CCCCC3)cc2C(=O)N([C@@H](C)CO)C[C@H]1C` as the molecule, how does the AC50 read?
**A.** inactive

**Q.** With `Nc1ccc2nc(-c3cccs3)[nH]c2c1` as the molecule, how does the AC50 read?
**A.** 11 µM (active)

**Q.** For `CC(C)OC(=O)C(=O)NNc1ccccc1`, which AC50 is on record?
**A.** 1.35 µM (active)

**Q.** With `COc1cc(/C=C/C(=O)OCC(=O)Nc2ccc(S(N)(=O)=O)cc2)ccc1O` as the molecule, how does the AC50 read?
**A.** inactive

**Q.** With `CC1(C)CCC/C(=C\c2ccccc2)C1=O` as the molecule, how does the AC50 read?
**A.** inactive

**Q.** For `O=C(C[C@@H]1CC[C@@H]2[C@H](COC[C@@H](O)CN2C(=O)Nc2ccc(Cl)c(Cl)c2)O1)NCc1ccncc1`, which AC50 is on record?
**A.** inactive

**Q.** With `O=C(Nc1ccc(N2CCOCC2)c(Cl)c1)c1ccc(Cl)cc1` as the molecule, how does the AC50 read?
**A.** 12.3 µM (active)

**Q.** Which AC50 does the source give for `Cc1ccc(S(=O)(=O)N2CCC(C(=O)OCC(=O)NCCc3ccccc3)CC2)cc1C` here?
**A.** inactive

**Q.** Which AC50 does the source give for `COc1ccc(C(=O)Nc2c(-c3cccs3)c(=O)c3ccccc3n2C)cc1` here?
**A.** inactive
